The values that follow come from ChEMBL document CHEMBL2218924, “A broad activity screen in support of a chemogenomic map for kinase signalling research and drug discovery” (Biochem J, 2013).

Test [1] concerns the target Protein kinase C alpha type (Homo sapiens) (UniProt P17252). The conditions noted are these: at 1 µM.
Test [2] has the same target. The conditions noted are these: at 10 µM.
The target of test [3] is Protein kinase C beta type (Homo sapiens) (UniProt P05771). The conditions noted are these: at 1 µM.
Sequence of Protein kinase C beta type (Homo sapiens) (P05771 2-671 limits assumed): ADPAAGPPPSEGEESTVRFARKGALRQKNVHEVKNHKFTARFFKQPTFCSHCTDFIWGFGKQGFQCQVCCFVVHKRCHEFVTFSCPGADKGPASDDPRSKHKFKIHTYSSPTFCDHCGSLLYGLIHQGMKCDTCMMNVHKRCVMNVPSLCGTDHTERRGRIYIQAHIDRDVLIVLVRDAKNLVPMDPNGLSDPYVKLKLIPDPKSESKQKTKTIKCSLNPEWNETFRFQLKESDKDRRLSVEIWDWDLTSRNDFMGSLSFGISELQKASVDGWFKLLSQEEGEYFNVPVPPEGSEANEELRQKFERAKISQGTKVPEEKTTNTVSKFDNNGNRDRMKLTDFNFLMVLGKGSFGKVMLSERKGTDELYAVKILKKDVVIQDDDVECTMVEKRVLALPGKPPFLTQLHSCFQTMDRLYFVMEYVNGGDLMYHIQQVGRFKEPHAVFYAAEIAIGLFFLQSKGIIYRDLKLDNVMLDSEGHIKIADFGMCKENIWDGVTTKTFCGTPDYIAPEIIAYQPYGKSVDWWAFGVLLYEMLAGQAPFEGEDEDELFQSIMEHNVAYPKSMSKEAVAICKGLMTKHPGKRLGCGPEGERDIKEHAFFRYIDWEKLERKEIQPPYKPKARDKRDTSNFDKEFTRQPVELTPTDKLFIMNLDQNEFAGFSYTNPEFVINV
Test [4] has the same target. The conditions noted are these: at 10 µM.
For test [5] the target is unchanged. The conditions noted are these: at 1 µM. The source holds these as a separate data set.
In test [6] the target is Protein kinase C gamma type (Homo sapiens) (UniProt P05129). The conditions noted are these: at 1 µM.
Test [7] has the same target. The conditions noted are these: at 10 µM.
Test [8] deals with Protein kinase C delta type (Homo sapiens) (UniProt Q05655). The conditions noted are these: at 1 µM.
Sequence of Protein kinase C delta type (Homo sapiens) (Q05655 whole entry, looked up): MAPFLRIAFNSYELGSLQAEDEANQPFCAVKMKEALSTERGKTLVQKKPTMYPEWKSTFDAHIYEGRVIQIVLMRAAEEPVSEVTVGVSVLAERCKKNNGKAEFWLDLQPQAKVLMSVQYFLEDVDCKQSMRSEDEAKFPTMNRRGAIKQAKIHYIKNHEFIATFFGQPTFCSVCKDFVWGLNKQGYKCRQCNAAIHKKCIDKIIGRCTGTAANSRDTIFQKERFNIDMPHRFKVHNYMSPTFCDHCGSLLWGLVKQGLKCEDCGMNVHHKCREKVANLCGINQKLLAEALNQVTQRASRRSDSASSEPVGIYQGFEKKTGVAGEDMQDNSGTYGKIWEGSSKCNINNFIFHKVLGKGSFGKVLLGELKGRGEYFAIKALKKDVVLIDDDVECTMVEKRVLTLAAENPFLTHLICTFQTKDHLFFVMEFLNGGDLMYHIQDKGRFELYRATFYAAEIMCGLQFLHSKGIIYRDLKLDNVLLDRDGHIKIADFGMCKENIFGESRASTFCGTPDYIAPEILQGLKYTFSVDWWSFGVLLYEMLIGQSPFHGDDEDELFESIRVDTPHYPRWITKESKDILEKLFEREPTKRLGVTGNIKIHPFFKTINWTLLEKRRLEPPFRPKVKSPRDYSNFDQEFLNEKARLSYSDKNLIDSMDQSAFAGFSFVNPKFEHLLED
Test [9] has the same target. The conditions noted are these: at 10 µM.
In test [10] the target is T1, Protein kinase C epsilon type (Homo sapiens) (UniProt Q02156).
T1 sequence (whole entry): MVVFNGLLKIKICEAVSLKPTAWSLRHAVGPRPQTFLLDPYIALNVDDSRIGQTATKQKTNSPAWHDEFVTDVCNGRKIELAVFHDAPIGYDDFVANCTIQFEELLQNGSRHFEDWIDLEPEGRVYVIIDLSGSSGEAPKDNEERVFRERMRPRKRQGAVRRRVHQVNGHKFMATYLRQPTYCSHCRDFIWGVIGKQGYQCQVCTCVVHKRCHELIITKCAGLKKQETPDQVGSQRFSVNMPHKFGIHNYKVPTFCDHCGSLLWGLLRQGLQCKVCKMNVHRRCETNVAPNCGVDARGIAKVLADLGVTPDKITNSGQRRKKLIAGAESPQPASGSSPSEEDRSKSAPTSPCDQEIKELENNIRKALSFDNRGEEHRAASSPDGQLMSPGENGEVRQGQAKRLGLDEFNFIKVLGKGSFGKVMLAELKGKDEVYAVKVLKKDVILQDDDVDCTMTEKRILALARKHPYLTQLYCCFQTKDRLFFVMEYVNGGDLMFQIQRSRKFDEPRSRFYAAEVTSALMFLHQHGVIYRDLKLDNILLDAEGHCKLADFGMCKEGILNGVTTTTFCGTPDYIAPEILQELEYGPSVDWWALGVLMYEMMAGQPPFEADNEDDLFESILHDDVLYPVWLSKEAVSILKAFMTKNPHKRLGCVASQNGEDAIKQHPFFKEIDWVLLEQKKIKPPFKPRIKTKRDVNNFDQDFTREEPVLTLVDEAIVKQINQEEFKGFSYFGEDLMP
The conditions noted are these: at 1 µM.

For test [11], the target named is T1, Protein kinase C epsilon type (Homo sapiens). The conditions noted are these: at 10 µM.
Test [12] has as its target Protein kinase C beta type (Homo sapiens) (UniProt P05771). The conditions noted are these: at 10 µM. This is another data set of the same source.

For `Cc1ccc(S(=O)(=O)/C=C/C#N)cc1`, the residual activity in test [1] turned out to be 88%; in [2], 93%; in test [3] it was 98%; in test [4], 102%; in test [5] it was 104%; in test [6], 99%. Besides, the residual activity in [7] is 87%; in [8] it was 101%; in [9], 105%; in test [10], 101%; in test [11] it was 92%.

Consider `Cc1nc(-c2ccccc2)c(-c2ccncc2)o1`, for which the residual activity in test [1] worked out at 113%; in test [2], 101%; in [3] it was 109%; in test [4], 95%; in [5], 106%; in test [12], 101%. Also, the residual activity in test [6] is 108%; in test [8] it was 101%; in test [9], 90%; in [10], 108%; in test [11] it was 108%.

As for `O=C1NC(=O)/C(=C/c2ccc3c(c2)OC(F)(F)O3)S1`, the residual activity in [1] worked out at 106%; in test [2], 102%; in [3], 134%; in test [4] it was 126%; in [5], 98%; in test [12], 102%. In addition, the residual activity in test [6] is 103%; in test [7], 101%; in test [8] it was 107%; in test [9], 103%; in test [10], 106%; in test [11], 99%.

For `O=C1Nc2ccc(Br)cc2/C1=C\c1cc2c([nH]1)CCCC2`, the residual activity in test [1] was 104%; in test [2] it was 105%; in test [6], 109%; in test [7] it was 111%; in [8], 100%; in test [9], 107%.

For the compound `CC(C)n1cnc2c(NCc3ccccc3)nc(NCCCO)nc21`, the residual activity was 99% in test [1]; 102% in [2]; 106% in test [3]; 105% in test [4]; 105% in test [5]; 104% in test [12]. Besides, the residual activity in test [6] was found to be 92%; in test [7] it was 104%; in test [8], 94%; in test [9] it was 98%; in test [10], 91%; in test [11], 103%.

With `Cn1nc2c3c(cccc31)C(=O)c1ccccc1-2`, the residual activity in test [1] came to 101%; in test [2] it was 97%; in [3] it was 107%; in test [4] it was 104%; in test [5], 109%; in test [12], 103%. The residual activity in test [6] stood at 90%; in [7] it was 101%; in test [8] it was 104%; in [9], 108%; in [10], 106%; in test [11], 98%.

For the compound `Nc1ccc2ncnc(NCCc3ccc(Oc4ccccc4)cc3)c2c1`, the residual activity in [1] came to 103%; in [2] it was 103%; in test [3], 137%; in [4], 113%; in [5] it was 118%; in test [12] it was 104%. The residual activity in test [6] stood at 87%; in test [7] it was 111%; in test [8], 106%; in test [9], 111%; in [10], 119%; in test [11], 126%.

`O=[N+]([O-])c1ccc(-c2nc(-c3ccc(F)cc3)c(-c3ccncc3)[nH]2)cc1`: the residual activity in [1] was determined as 110%; in test [2], 99%; in [3] it was 107%; in [4], 97%; in test [5], 107%; in test [12], 96%. Further, the residual activity stood at 114% in test [7]; 104% in test [8]; 103% in test [9]; 106% in test [10]; 99% in [11].

Take `N#Cc1cnc2cnc(NCc3cccnc3)cc2c1Nc1ccc(F)c(Cl)c1`: the residual activity came to 98% in test [1]; 55% in test [2]; 18% in [3]; 18% in [4]; 61% in test [8]; 24% in test [9]. Moreover, the results for the residual activity in test [10] and in test [11] were 81% and 42%, respectively.

Regarding `c1ccc2c(-c3ccncc3)c[nH]c2c1`, the residual activity stood at 98% in [1]; 80% in [2]; 105% in [3]; 64% in test [4]; 98% in [5]; 65% in test [12]. The residual activity in test [6] was 106%; in test [7], 86%; in [8] it was 63%; in test [9], 23%; in test [10], 73%; in [11], 55%.

Take `COc1cc2ncnc(Nc3ccc(NC(=O)c4ccccc4)cc3)c2cc1OC`: the residual activity in [2] is 107%; in [5] it was 100%; in test [12], 94%; in test [8], 107%; in test [9], 102%; in [10], 93%.

For the compound `c1ccc(-c2n[nH]c3c2oc2ccccc23)cc1`, the residual activity in test [5] is 96%; in test [12] it was 98%; in [10], 97%; in test [11], 88%.

Consider `N#CC(C#N)=C(N)/C(C#N)=C/c1ccc(O)cc1`, for which the residual activity in [3] is 120%; in test [4], 122%; in [5] it was 96%; in test [12], 90%; in test [7], 79%; in [10], 95%. For the same compound, the residual activity in test [11] was 89%.

For `Cn1cc(/C=C2\C(=O)Nc3ccc(S(N)(=O)=O)cc32)c2ccccc21`, the residual activity is 108% in test [1]; 104% in test [2]; 111% in test [3]; 109% in test [4]; 103% in test [5]; 108% in test [12]. Moreover, the residual activity in [7] amounted to 79%; in [8] it was 101%; in [9], 99%; in test [10], 90%; in test [11], 100%.

`Nc1cccc(-c2cc3c(Oc4cccc(O)c4)ncnc3[nH]2)c1`: the residual activity in [2] stood at 97%; in test [5], 104%; in [12], 95%; in test [6], 98%; in [7], 101%; in [8], 100%. Also, the residual activity in test [9] is 95%; in test [10] it was 120%; in test [11] it was 98%.

As for `O=C(O)c1ccc2c3c1cccc3c(=O)n1c3ccccc3nc21`, the residual activity in [1] came out at 99%; in test [2], 98%; in test [3], 125%; in [4], 113%; in test [5] it was 115%; in test [12], 100%. The residual activity in [6] came out at 94%; in [7], 74%; in test [8], 100%; in test [9], 107%; in test [10], 112%; in test [11], 109%.

`Cc1cncc2cccc(S(=O)(=O)N3CCCN(C(=O)CN)C[C@H]3C)c12`: the residual activity in [1] stood at 99%; in test [2], 85%; in [3] it was 82%; in test [4] it was 31%; in test [5], 95%; in test [12], 51%. Also, the residual activity in [8] stood at 7%; in test [9] it was 3%; in test [10], 58%; in [11], 23%.

On to `COc1cc2ncnc(Nc3ccc(Oc4ccccc4)cc3)c2cc1OC`, for which the residual activity came out at 91% in test [1]; 96% in test [2]; 120% in test [3]; 126% in test [4]; 104% in [5]; 104% in [12]. Besides, the residual activity in [6] amounted to 105%; in [7] it was 97%; in test [8] it was 103%; in [9], 107%; in [10] it was 85%; in test [11], 89%.

As for `O=C(Nc1cccc(Nc2cc(Nc3cccc(C(F)(F)F)c3)ncn2)c1)C1CC1`, the residual activity in test [1] turned out to be 102%; in test [2], 101%; in [3], 105%; in test [4] it was 104%; in test [5], 98%; in [12], 97%. For the same compound, the residual activity in test [6] was determined as 112%; in test [7] it was 106%; in [8], 93%; in test [9] it was 94%; in test [10], 90%; in test [11], 97%.

The term residual activity denotes the signal under treatment as a percentage of the control signal.
